Marburg entry inh – Marburg virus entry inhibition | Marburg virus pseudotyped entry inhibition, cell reporter | Potency, µM (doses to about 37.8 µM), for inactives: at the top dose activity change, negative = inhibition, hits mostly inhibitors | 1.8% of 300,000 active; calls by dose curve; tested in HEK293 cells; further: potency means the concentration at half of the fitted maximal effect
LASV entry inh – blocks Lassa virus binding to or entry into cells. Lassa virus pseudotype entry inhibition, cell reporter. Potency, µM (titrated, usually from 37.9 µM), inactives show top-dose activity change, negative = inhibition, most hits filed as inhibitors. 1.2% of 300,000 active. AID 540256; calls by dose curve; tested in HEK293 cells; further: potency means the concentration at half of the fitted maximal effect; nearly all actives have a fitted effect of over 50% in size
VACV Venus inh – inhibitors of vaccinia virus (Venus reporter) | Vaccinia virus Venus reporter expression, fluorescence | Potency, µM (titrated, usually from 36.5 µM), inactives show at the highest dose activity change, negative = inhibition, most hits filed as inhibitors | 0.46% of 330,000 active | AID 720580; calls by dose curve; tested in A549 cells; further: potency means the concentration at half of the fitted maximal effect; nearly all actives have a fitted effect of over 30% in size
VACV mCherry inh – inhibitors of vaccinia virus infection (mCherry reporter signal); Vaccinia virus mCherry reporter infection, fluorescence; Potency, µM (highest dose often 36.5 µM), for inactives: at the highest dose activity change, negative = inhibition, actives largely listed as inhibitors; 0.63% of 310,000 active; calls by dose curve; tested in A549 cells; further: potency means the concentration at half of the fitted maximal effect; nearly all actives have a fitted effect of over 35% in size
HCMV inh – inhibitors of human cytomegalovirus; activity change, negative = inhibition, % at 57.5 µM; HFF cells, HCMV-luciferase reporter, 72 h; hits give low values; 4.5% of 410,000 active; AID 1259415; in the data active means activity change below about -60%; inconclusive means no clear call, values can overlap the other calls; inactive means above about -39%
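Inhibition of viral replication was scored as loss of reporter luminescence in HFFs infected with HCMV-luciferase (MOI 1 PFU/cell) for 72 h; compounds tested at 2 doses, normalized to buffer and Salinomycin controls.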
HCV inh – inhibitors of hepatitis C virus infection; AID 651820; Huh7.5.1 HCVcc-Cre infection, luciferase reporter, 44 h; 3.4% of 340,000 active; Potency, µM (highest dose often 41.8 µM), for the others: at the top dose activity change, negative = inhibition, usual class: inhibitors; active means well fitted inhibition curve with a large enough effect; inconclusive means small, poorly fitted or top-dose-only effect, or another doubt; inactive means no such curve, though single readings can be large or run the other way; further: potency means the concentration at half of the fitted maximal effect
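Reporter virus HCVcc-Cre (~0.5 moi) infects cells exposed to compound; seeding density 1,000 cells/well with 4 h settling beforehand. Luminescence, 15 sec read, taken 44 h post-infection following a 15 min RT substrate incubation.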
* = called active by the depositor; i = inactive; ? = inconclusive; . = no result given; [ ] = dose if it differs, or a comment. A selection: hits, their analogues and other compounds. The true share with any hit is near 7.8%. On the % scale 0 is the no-effect control and ±100 the full control effect.

SMILES	Marburg entry inh	LASV entry inh	VACV Venus inh	VACV mCherry inh	HCMV inh	HCV inh
COCc1c(C(=O)NC2CCCC2)cnn1-c1nccc(-c2cccs2)n1	.	.	-8.1%	i	.	.
CCCc1ccc(OCc2nc(-c3ccc(NC(=O)c4cccs4)cc3)no2)cc1	?	9.7%	-0.8%	-4.5%	?	7.6%
COC(=O)C1=C(C(=O)OC)[C@@H]2N(C)c3ccccc3[C@@]23C[C@@H](C(=O)OC)N(C(=O)Nc2cccc(C#N)c2)C3=N1	27.4%[14.2 µM]	.	.	.	.	.
COC(=O)c1c(NC(=O)c2ccccc2N(C)S(=O)(=O)c2ccccc2)sc2c1CCCC2	4.47µM*	?	?	.	?	?
CCOP(=O)(c1ccc(N(C)C)cc1)C(O)c1ccccc1 (stereo not given)	?	8.7%	.	.	-82.9*	-23.7%
Cc1cc(/C=N/n2cnnc2)c(C)n1-c1ccc(OCc2ccccc2F)cc1	?	?	?	-20.5%	-92.9*	?
N#C/C(=C/c1ccc(Sc2nc3ccccc3[nH]2)o1)c1cccc(Br)c1	?	-26.3%	?	20µM*	-85.3*	8.91µM*
Cc1cccc(NC(=O)c2nc[nH]c2C(=O)N[C@H](C)c2ccccc2)c1	.	.	?	28.2µM*	-1.5	?
COc1ccccc1S(=O)(=O)c1ccccc1[N+](=O)[O-]	-3.7%	2.6%	26.0%	-8.9%	-6.6	23.7%
CC(C)(C)C(=O)Nc1ccc(N=Nc2ccccc2)cc1	?	?	-10.9%	?	-61.8*	?
C=C1NN(CC2CC2)C(=O)N1c1ccc(OCc2ccccc2)cc1	.	.	-14.4%	-25.9%	.	.
CCOc1ccccc1Nc1ncnc2c1c(-c1ccccc1)cn2-c1ccc(OC)cc1	.	7.8%[46.1 µM]	-8.4%	-12.3%	?	.
O=C(NC(=S)Nc1ccccc1N1CCCCC1)c1ccco1	0.1%	-9.8%	-0.1%	i	-70.7*	?
COc1ccc(-c2nc(CCl)cs2)cc1OC	22.6%[46.1 µM]	-6.4%	-22.5%	-2.0%	35.5	11.2µM*
Cc1ccc(C(=O)N/C(=C\c2ccc(-c3cccc([N+](=O)[O-])c3)o2)C(=O)NCCCN2CCOCC2)cc1	.	.	.	.	-62.2*	10µM*
COc1ccc(/C=N/Nc2nc(NCc3ccco3)nc(Nc3ccc(OC)cc3)n2)cc1	-10.0%	1.1%	-17.8%	-13.8%	?	?
CCOc1ccc(NC(=O)CSc2nnc3scc(-c4ccc(Cl)cc4)n23)cc1	6.7%[46.1 µM]	-21.0%[46.1 µM]	6.8%	-9.7%	-28.1	.
N#Cc1c(NC(=O)CCCC(=O)O)sc2c1CCCCC2	1.16µM*	8.2µM*	2.9%	-8.5%	-7.6	1.1%
CN(C)c1ccc(CNC(=O)c2ccc3c(c2)N(C)C(=O)C2CCCCN32)cc1 (stereo not given)	.	28.5%[46.1 µM]	-7.6%	i	-21.9	.
CCOC(=O)c1c(C2CC2)csc1NC(C)=O	-24.7%	-3.1%	-10.5%	-19.3%	-64.9*	?
CN(C)CCCN(C(=O)c1ccco1)c1nc(-c2ccc(Cl)cc2)cs1	.	.	.	.	112.4	11.2µM*
COc1cc(CN2CCc3nc(N4CCN(c5ccccn5)CC4)ncc3C2)cc(OC)c1OC	.	?	?	-7.1%	-63.4*	.
CCCCCCSc1ccc([C@H]2N[C@@](CC(C)C)(C(=O)OC)[C@H]3C(=O)N(C)C(=O)[C@@H]23)cc1OC	.	.	?	-9.1%	58.1	7.94µM*
CC(C)Cn1c(=O)c2c(nc3n2CCCN3CCc2ccccc2)n(C)c1=O	?	-20.7%	?	.	11.4	10µM*
COc1ccc(CCNC(=O)c2cccc(S(=O)(=O)N3CCCCCC3)c2)cc1	3.0%	.	.	.	?	-18.7%
Cc1ccc(NC(=O)c2ccc(=O)[nH]n2)cc1S(=O)(=O)Nc1ccc(SC(F)F)cc1	.	.	.	.	0.0	3.16µM*
COc1cc(C(=O)Nc2nc3ccc(S(C)(=O)=O)cc3s2)cc(OC)c1C	5.9%	?	-24.0%	-3.8%	?	3.55µM*
Cc1ccc(NC(=O)CCc2c[nH]c3ccccc23)nc1	?	?	-22.3%	-14.3%	-73.6*	?
CCCC(=O)NC(=S)Nc1ccc(S(=O)(=O)Nc2ccc(OCC)cc2)cc1	?	-2.2%	-20.8%	?	-29.5	-17.5%
CCN(C(=O)c1c(C)oc2ncn(CC(C)C)c(=O)c12)c1cccc(Cl)c1	.	14.4%[46.1 µM]	-3.6%	-11.9%	-9.4	.
